An excerpt weighted towards active compounds, which were near 0.1% of everything screened.
N370S GC mod – N370S glucocerebrosidase modulation, Gaucher chaperone candidate | actives 0.092% (n = 330,000) | N370S GC spleen homogenate, 4MU-glucoside fluorescence | P04062 | Potency, µM (series often up to 59.4 µM), actives largely listed as inhibitors
Eya2 inh – blocks the phosphatase activity of human Eya2. O00167. recombinant Eya2, OMFP fluorescence dephosphorylation (OMFP is methylfluorescein phosphate). Potency, µM (top dose mostly 76.9 µM), usual class: inhibitors. actives 0.006% (n = 330,000). AID 488837
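Eya2 (0.2 uM) preincubated 10 min at ambient with compound, then OMFP substrate added at 50 uM; 10 min reaction in 50 mM HEPES pH 7.5, 50 mM NaCl, 5 uM MgCl2, 0.05% BSA, 1 mM DTT. Fluorescence read at Ex 485/Em 525 nm.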
MmCpn inh – blocks the Methanococcus maripaludis chaperonin Mm-Cpn; purified Mm-Cpn ATPase, ADP Transcreener TR-FRET; actives 0.031% (n = 330,000); Potency, µM (top dose mostly 76.9 µM), usual class: inhibitors; further: nearly all actives have a fitted effect of over 80% in size
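Purified archaeal chaperonin (25 nM final) was preincubated with compound for 10 min at 37°C, then ATP (10 uM final) was added for 30 min at 37°C in Tris pH 7.4/KCl/MgCl2/DTT buffer. ADP was quantified by HTRF Transcreener TR-FRET.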
USP2a block – inhibitors of human ubiquitin-specific protease USP2a; USP2 core, Ub-CHOP2 coupled fluorogenic reporter, 485/531; O75604; actives 0.01% (n = 330,000); Potency, µM (highest dose often 38.3 µM), usual class: inhibitors
Target sequence (O75604 whole entry, looked up): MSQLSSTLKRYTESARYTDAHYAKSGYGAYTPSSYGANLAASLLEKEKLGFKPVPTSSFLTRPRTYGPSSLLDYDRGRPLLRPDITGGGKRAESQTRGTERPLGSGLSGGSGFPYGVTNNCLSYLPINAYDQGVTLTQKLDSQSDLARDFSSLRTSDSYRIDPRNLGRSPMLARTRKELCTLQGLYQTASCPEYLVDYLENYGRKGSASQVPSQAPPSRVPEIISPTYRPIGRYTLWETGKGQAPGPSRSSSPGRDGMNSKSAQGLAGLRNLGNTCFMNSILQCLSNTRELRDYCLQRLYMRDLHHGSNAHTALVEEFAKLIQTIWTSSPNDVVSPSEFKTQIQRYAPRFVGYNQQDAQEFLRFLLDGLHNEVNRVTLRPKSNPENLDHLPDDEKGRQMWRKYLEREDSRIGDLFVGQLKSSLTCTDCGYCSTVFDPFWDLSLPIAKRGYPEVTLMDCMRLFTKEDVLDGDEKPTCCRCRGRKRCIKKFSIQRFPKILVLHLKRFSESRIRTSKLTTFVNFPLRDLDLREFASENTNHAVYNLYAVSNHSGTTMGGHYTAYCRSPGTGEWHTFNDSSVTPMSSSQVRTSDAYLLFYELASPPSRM
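Deubiquitinase activity read as fluorescence (485/531 nm) after Ub-CHOP2 cleavage activates the enterokinase reporter on its substrate; USP2 core 10nM, Ub-CHOP2 and substrate 25nM each, 30min compound preincubation then 60min RT; data normalized to NEM, curves fitted.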
Numbers stand for hits; i = inactive; ? = inconclusive; nt = no result given; [ ] = dose if it differs, or a comment. The call rests on the fitted dose curve; in most records, active means well fitted curve in the direction sought with a large enough effect; inconclusive means small, poorly fitted or top-dose-only effect, or another doubt; inactive means no such curve, though single readings can be large; an effect the other way counts as inactive or inconclusive.

SMILES | N370S GC mod | Eya2 inh | MmCpn inh | USP2a block
C#CCOCCOCCOCCNc1nc(N2CCN(C(=O)CCCCCCCCCCNC(=O)[C@H](CCCCN)n3cc(CCCC(=O)O)nn3)CC2)nc(N2CCN(C(=O)CCCCCCCCCCNC(=O)[C@H](CCCN=C(N)N)n3cc(C[C@@H](C)CC)nn3)CC2)n1 | ? | i | i | ?
CCOC(=O)C1=C(c2ccccc2)Nc2ncnn2C1c1ccc(C(=O)O)cc1 (configuration not stated) | i | i | i | i
c1ccc(-c2nc(NC3CCCC3)c3ccccc3n2)cc1 | 15.8µM | i | i | i
CCc1nc(SCC(=O)c2ccc3c(c2)OCCO3)c2ccccc2n1 | i | i | i | i
CCOc1ccc(-c2nc3ccc(-c4nc5ccc(N6CCN(C)CC6)cc5[nH]4)cc3[nH]2)cc1 | i | nt | nt | nt
C#CCOCCOCCOCCNc1nc(N2CCN(C(=O)CCCCCCCCCCNC(=O)Cn3cc(C[C@@H](C)O)nn3)CC2)nc(N2CCN(C(=O)CCCCCCCCCCNC(=O)Cn3cc(C[C@@H](C)O)nn3)CC2)n1 | i | i | i | i
CC1(C)Cc2c(c(-c3ccco3)nc3sc4c(NCCO)ncnc4c23)CO1 | i | i | i | i
COc1cc2oc(-c3ccc(O)cc3)cc(=O)c2c(O)c1OC | 10µM | i | i | i
CCN(CC)CCP(=O)(c1ccccc1)c1ccccc1 | i | i | i | i
CCOc1ccc(N(CC(=O)Nc2ccc(C)c(C)c2)S(=O)(=O)c2c(C)[nH]c(=O)[nH]c2=O)cc1 | 7.1µM | i | i | i
O=C(CSc1ncnc2ccccc12)c1ccc2c(c1)OCCO2 | i | i | 20µM | i
CCOc1ccc(N(CC(=O)Nc2cc(OC)cc(OC)c2)S(=O)(=O)c2c(C)[nH]c(=O)[nH]c2=O)cc1 | ? | i | i | i
CCOc1ccc(N(CC(=O)Nc2ccc(CC)cc2)S(=O)(=O)c2c(C)[nH]c(=O)[nH]c2=O)cc1 | 3.5µM | i | i | i
COc1ccc(NC(=S)N(CCCN2CCOCC2)Cc2cn(C)c3ccccc23)cc1 | i | i | i | i
CN(C)c1ccc(C(=C2C=CC(=[N+](C)C)C=C2)c2ccc(N(C)C)cc2)cc1 | 3.2µM | nt | nt | nt
C#CCOCCOCCOCCNc1nc(N2CCN(C(=O)CCCCCCCCCCNC(=O)[C@H]([C@@H](C)CC)n3cc(CCCCCN)nn3)CC2)nc(N2CCN(C(=O)CCCCCCCCCCNC(=O)[C@@H]([C@H](C)O)n3cc(C)nn3)CC2)n1 | ? | 28.2µM | i | 10µM
COc1ccccc1-c1sc2cc3c(cc2c1-c1ccc2c(c1)OCO2)OCO3 | nt | i | 17.8µM | i
Cc1cccc(CNc2ccnc(-c3ccoc3)n2)c1 | i | nt | nt | nt
Cc1cc2nc3ccc(=[N+](C)C)cc-3sc2cc1N | i | i | 31.6µM | i
COc1ccc(CNc2nc(-c3ccccc3)nc3ccccc23)cc1OC | 14.1µM | i | i | i
CCn1ccnc1CN(C)Cc1cn(-c2cc(C)ccc2C)nc1-c1ccccc1 | 14µM | i | i | i
N#Cc1cccc(CS(=O)(=O)c2nc3ccccc3s2)c1 | i | nt | nt | nt
Cc1ccc(C)c(N2CCN(S(=O)(=O)c3ccc4[nH]c(=O)c(=O)[nH]c4c3)CC2)c1 | 12.6µM | i | i | i
CCOC(=O)C1=C(c2ccccc2)NC(N)=NC1c1ccc(OCc2ccc(C(=O)OC)cc2)cc1 (configuration not stated) | 11µM | i | i | i
c1ccc(-c2nc(NCc3cccnc3)c3ccccc3n2)cc1 | ? | i | i | i
SMILES | N370S GC mod | Eya2 inh | MmCpn inh | USP2a block
CCn1ccnc1CN(C)Cc1cn(-c2ccc(C)cc2)nc1-c1ccc(F)cc1 | 6.3µM | i | i | i
Cn1cc(CN(CCCN2CCOCC2)C(=S)Nc2cccc(Cl)c2)c2ccccc21 | 10µM | i | i | i
CN(C)CCOCCP(=O)(c1ccccc1)c1ccccc1 | i | i | ? | 10µM
Cc1nc2cc(C)c(C)cc2s1 | i | i | i | i
Oc1ccccc1N1CCN(c2nc(-c3cccs3)nc3ccccc23)CC1 | 4.5µM | i | i | i
Cc1cc2ccccc2n1CCNC(=O)c1cccs1 | i | i | 28.2µM | i
CCn1ccnc1CN(C)Cc1cn(-c2ccccc2)nc1-c1ccc(OC)cc1F | i | i | i | i
CNC(=O)[C@H]1O[C@@H](n2cnc3c(N)ncnc32)[C@H](O)[C@@H]1O | i | nt | nt | nt
C#CCOCCOCCOCCNc1nc(N2CCN(C(=O)CCCCCCCCCCNC(=O)Cn3cc(C[C@@H](C)O)nn3)CC2)nc(N2CCN(C(=O)CCCCCCCCCCNC(=O)[C@H](CCCCN)n3cc(C[C@@H](C)CC)nn3)CC2)n1 | 22µM | i | i | i
O=C(CNC(=O)Cc1ccccc1)N=Nc1c(O)[nH]c2ccccc12 | i | i | i | i
COc1ccc(N(CC(=O)Nc2cccc(C(F)(F)F)c2)S(=O)(=O)c2c(C)[nH]c(=O)[nH]c2=O)cc1 | ? | i | i | i
COc1ccc(Nc2nc(-c3ccccc3F)nc3ccccc23)cc1OC | 2.51µM | i | i | i
c1ccc(-c2ccc(N3CCCC4(CCNCC4)C3)cc2)cc1 | 15.8µM | nt | nt | nt
C=NCc1cc2c(OC[C@@H](O)CNC(C)(C)C)cccc2[nH]1 | i | nt | nt | nt
